Compound activity: PubChem BioAssay, National Center for Advancing Translational Sciences (NCATS)
ALOX12 inh = inhibitors of human 12S-lipoxygenase ALOX12 | P18054 | purified 12hLO, xylenol orange hydroperoxide absorbance | Potency, µM (titrated, usually from 108 µM), hits mostly inhibitors | 1.1% of 580,000 active | AID 1671190
Target sequence (P18054 whole entry, looked up): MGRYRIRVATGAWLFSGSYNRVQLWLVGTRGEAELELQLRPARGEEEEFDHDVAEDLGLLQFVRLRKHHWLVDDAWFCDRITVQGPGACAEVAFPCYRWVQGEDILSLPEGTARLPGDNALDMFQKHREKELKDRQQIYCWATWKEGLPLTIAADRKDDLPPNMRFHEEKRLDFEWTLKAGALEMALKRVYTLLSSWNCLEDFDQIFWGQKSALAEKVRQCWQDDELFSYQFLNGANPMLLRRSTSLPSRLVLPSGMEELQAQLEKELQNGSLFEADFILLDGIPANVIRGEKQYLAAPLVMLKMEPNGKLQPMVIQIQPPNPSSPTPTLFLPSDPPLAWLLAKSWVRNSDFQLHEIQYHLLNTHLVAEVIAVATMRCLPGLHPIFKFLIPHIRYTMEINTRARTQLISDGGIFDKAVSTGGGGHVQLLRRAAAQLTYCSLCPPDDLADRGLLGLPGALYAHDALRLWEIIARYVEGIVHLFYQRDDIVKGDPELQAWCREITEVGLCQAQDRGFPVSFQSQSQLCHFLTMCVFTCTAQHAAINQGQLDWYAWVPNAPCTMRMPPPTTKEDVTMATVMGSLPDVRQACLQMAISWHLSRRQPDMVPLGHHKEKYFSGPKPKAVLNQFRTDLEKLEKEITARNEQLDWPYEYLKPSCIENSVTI
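Purified human 12hLO (150 nM final) in 25 mM Hepes, 0.01% Triton X-100, pH 7.0 was preincubated 15 min at room temperature with compound. Then 40 uM arachidonic acid was added, 30 min. Hydroperoxide was read by Fe-XO absorbance ratio 573/405 nm.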
JMJD2A Tudor = JMJD2A Tudor domain (human) inhibition; Potency, µM (doses to about 114 µM), most hits filed as inhibitors; AID 504339; O75164; AlphaScreen JMJD2A-Tudor / H3K4me3 peptide binding; 4.4% of 390,000 active; further: nearly all actives have a fitted effect of over 50% in size
BAZ2B inh = inhibitors of human BAZ2B bromodomain; Q9UIF8; AlphaScreen BAZ2B-H3K14Ac peptide displacement; Potency, µM (top dose mostly 114 µM), usual class: inhibitors; 4.4% of 360,000 active; AID 504333; further: nearly all actives have a fitted effect of over 60% in size
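Complex of BAZ2B and biotin-H3K14Ac (50 nM apiece) forms over 30 min at RT, then faces library compounds up to 110 uM for another 30 min; AlphaScreen beads added, 20 min dark incubation, luminescence read.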
G9a inh = inhibitors of human histone lysine methyltransferase G9a; Q96KQ7; G9a H3K9 monomethylation, AlphaScreen, 2 h; Potency, µM (highest dose often 102 µM), usual class: inhibitors; 8.8% of 350,000 active; further: nearly all actives have a fitted effect of over 75% in size
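Methyltransferase reactions run at room temperature for 2 h (20 nM enzyme, 500 nM biotin-H3K9 peptide, 20 uM SAM) after a 15 min compound preincubation; product detected by AlphaScreen beads and anti-H3K9me1 antibody.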
PLK1 PBD inh = inhibitors of human PLK1 polo-box domain binding | P53350 | Plk1 PBD binding of FITC phosphopeptide, fluorescence polarization | Potency, µM, hits mostly inhibitors | 2.8% of 360,000 active | AID 720504; further: series mostly up to about 57 µM; nearly all actives have a fitted effect of over 65% in size
HP1b chromo inh = inhibitors of HP1-beta chromodomain binding to methylated histone tails | 0.56% of 390,000 active | AlphaScreen HP1-beta / biotin-H3K9me3 peptide binding | P83916 | Potency, µM (series often up to 114 µM), most hits filed as inhibitors | AID 540317; further: nearly all actives have a fitted effect of over 70% in size
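Compound inhibition of the preformed complex between 50 nM HP1-beta and 50 nM biotinylated H3K9me3 peptide was read by AlphaScreen. Buffer was PBS pH 7.4 with 0.01% Tween-20. Incubations ran 30 min at room temperature, with 10 ug/mL donor/acceptor beads.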
Each line names hits and unclear results; the compound was inactive in the other large screens; ! = a repeat was not active. An excerpt weighted towards active compounds, which were near 9% of everything screened. The call rests on the fitted dose curve; in most records, active means well fitted curve in the direction sought with a large enough effect; inconclusive means small, poorly fitted or top-dose-only effect, or another doubt; inactive means no such curve, though single readings can be large; an effect the other way counts as inactive or inconclusive.

O=C(/C=C/c1ccco1)OCC(=O)C12CC3CC(CC(C3)C1)C2	ALOX12 inh 40µM (no result: JMJD2A Tudor, BAZ2B inh, G9a inh, PLK1 PBD inh, HP1b chromo inh)
N#CC(Sc1ccccn1)c1ccc(Cl)cc1 (configuration not stated)	G9a inh 7.94µM, PLK1 PBD inh 7.52µM
CCN(C(=O)C(Sc1ccccc1)c1ccccc1)C1CCCCC1 (configuration not stated)	none (no result: JMJD2A Tudor, BAZ2B inh, G9a inh, PLK1 PBD inh, HP1b chromo inh)
c1ccc(-c2nnc3ccc(N4CCC5(CC4)OCCO5)nn23)cc1	none
CCCCOc1ccc(NC(=O)c2cc(F)c(F)cc2Cl)cc1	none
CC(Cc1cccc(C(F)(F)F)c1)NCCOC(=O)c1ccccc1 (configuration not stated)	ALOX12 inh inconclusive, G9a inh 12.6µM!
CCOC(=O)C1=C(CN2CC(C)CC(C)C2)NC(=O)NC1c1ccc2c(c1)OCO2 (configuration not stated)	BAZ2B inh inconclusive
CC(=O)c1cc(Cc2csc(C(C)=O)c2)cs1	none
CCN(C(=O)CN1C(=O)S/C(=C\c2ccc(F)cc2)C1=O)C1CCS(=O)(=O)C1 (configuration not stated)	PLK1 PBD inh 30µM
COc1ccc2[nH]c(=O)c(CNc3cc(C)ccc3C)cc2c1	JMJD2A Tudor inconclusive, BAZ2B inh 50µM, G9a inh inconclusive
CC(C)(C)C1CCC(=NO)CC1 (configuration not stated)	none (no result: JMJD2A Tudor, BAZ2B inh, G9a inh, PLK1 PBD inh, HP1b chromo inh)
CCN(CC)C(=O)c1sc(NC(=S)N2CCN(C(=O)C3CCCO3)CC2)c(C(=O)OC)c1C (configuration not stated)	G9a inh 50.1µM
CN(C)c1ccc(C(CN)c2c[nH]c3ccccc23)cc1 (configuration not stated)	ALOX12 inh inconclusive, JMJD2A Tudor 35µM, BAZ2B inh 11µM, G9a inh 32µM, HP1b chromo inh inconclusive
Cc1nnc(SCC(=O)NCCc2ccco2)c2nn(-c3ccc(Cl)cc3)c(C)c12	ALOX12 inh 32µM (no result: JMJD2A Tudor, BAZ2B inh, G9a inh, PLK1 PBD inh, HP1b chromo inh)
COCCn1c(CN2CCN(c3ccc(F)cc3)CC2)nc2c1c(=O)n(C)c(=O)n2C	G9a inh inconclusive (no result: ALOX12 inh, JMJD2A Tudor, PLK1 PBD inh, HP1b chromo inh)
Oc1c(Br)cc(CNC2CCCCC2)cc1Br	ALOX12 inh inconclusive, HP1b chromo inh inconclusive (no result: BAZ2B inh, G9a inh)
CC(=O)Nc1ccc(S(=O)(=O)Nc2cccc(-c3cn4cccnc4n3)c2)cc1	G9a inh inconclusive
O=c1n(Cc2ccccc2)nc2n1CCN(S(=O)(=O)Cc1ccccc1)CC2	none (no result: JMJD2A Tudor, BAZ2B inh, G9a inh, PLK1 PBD inh, HP1b chromo inh)
Cc1ccc(S(=O)(=O)CCC(=O)Nc2nc(-c3ccccn3)cs2)cc1	JMJD2A Tudor 89µM, BAZ2B inh inconclusive
O=C(NCc1ccccc1)c1ccc(C2SCCS2)cc1	none (no result: JMJD2A Tudor, BAZ2B inh, G9a inh, PLK1 PBD inh, HP1b chromo inh)
Cc1ccc(C2=[N+]([O-])C3(CCCCC/C3=N\NC(N)=O)N(O)C2(C)C)o1 (configuration not stated)	G9a inh inconclusive
O=S1(=O)C=C(Sc2nc3cc(Cl)ccc3o2)c2ccccc21	JMJD2A Tudor inconclusive, G9a inh 45µM, PLK1 PBD inh 6.7µM (no result: ALOX12 inh)
CN(C)CCSc1nc(-c2ccccc2)nc2c1COC(C)(C)C2	none
Cc1ccc(N/N=C/c2ccncc2)cc1	ALOX12 inh inconclusive, JMJD2A Tudor inconclusive, BAZ2B inh inconclusive, G9a inh 28.2µM
COC(=O)c1c(NC(=O)c2c(-c3ccccc3)noc2C)sc2c1CCCCC2	none (no result: JMJD2A Tudor, BAZ2B inh, G9a inh, PLK1 PBD inh, HP1b chromo inh)
Cc1cc(=O)oc2c3c(cc(OCC(=O)N4CCC(C(=O)O)CC4)c12)OC(C)(C)CC3	none
COc1ccc(O)c(N)c1	BAZ2B inh 50.1µM, G9a inh 7.94µM (no result: ALOX12 inh, JMJD2A Tudor, PLK1 PBD inh, HP1b chromo inh)
COc1ccc(C(=O)CSc2nnc(CNC(=O)c3ccc(OC)cc3)n2C)cc1	JMJD2A Tudor 50µM, G9a inh inconclusive
Cc1nc2ccccc2c(=O)n1/N=C/c1ccccc1O	none (no result: G9a inh)
COc1cc2c(cc1/C=C/C(=O)O)OC(C)C2 (configuration not stated)	none
Cc1sc2nc3c(SC(C)C(=O)O)cc(C(=O)c4ccccc4O)cn3c(=O)c2c1C (configuration not stated)	ALOX12 inh inconclusive, BAZ2B inh inconclusive, G9a inh 50µM, PLK1 PBD inh inconclusive
COc1ccccc1NC(=O)c1c(NC(=O)Cc2ccccc2)sc2c1CCC(C(C)(C)C)C2 (configuration not stated)	none (no result: PLK1 PBD inh)
Cc1c(N=C2SCC(=O)N2c2c(C)n(C)n(-c3ccccc3)c2=O)c(=O)n(-c2ccccc2)n1C	none
Cc1nc2scc(C)n2c(=O)c1S(=O)(=O)Nc1ccc(N2CCOCC2)cc1	ALOX12 inh inconclusive, BAZ2B inh inconclusive
Cc1cc(Br)cn2c(Cc3ccsc3)c(C(C)(C)C)nc12	ALOX12 inh 35µM, PLK1 PBD inh inconclusive (no result: JMJD2A Tudor, BAZ2B inh, G9a inh, HP1b chromo inh)
Cc1ccc(CN2CCSc3ccc(C(=O)N4CCN(c5cc(C)ccc5C)CC4)cc32)cc1	G9a inh inconclusive (no result: PLK1 PBD inh)
C/C(=N\Nc1ccccc1Br)c1ccc(-c2ccccc2)cc1	ALOX12 inh 0.71µM (no result: JMJD2A Tudor, BAZ2B inh, G9a inh, PLK1 PBD inh, HP1b chromo inh)
Cc1c(Cl)cccc1NC(=O)CNC(=O)CCS(=O)(=O)c1ccc(F)cc1	PLK1 PBD inh 19µM
Cc1ccc(SCc2nc(-c3ccncc3)no2)cc1	ALOX12 inh inconclusive, JMJD2A Tudor inconclusive, PLK1 PBD inh 3µM
CCOc1ccc(NS(=O)(=O)c2ccc(NC(=S)NC(=O)C(C)C)cc2)cc1	PLK1 PBD inh 27µM
Cc1ccccc1-c1ccc(C(=O)Nc2cccc(F)c2)o1	BAZ2B inh inconclusive, G9a inh 10µM
COc1cc(/C=C/CN2CCN(Cc3ccc(C)o3)C(CCO)C2)ccc1O (configuration not stated)	G9a inh 79µM
O=C1NCCNC(=O)c2ccccc2OCCOc2ccccc21	none
O=C(COC(=O)/C=C/c1ccco1)NCc1ccco1	JMJD2A Tudor 79µM, BAZ2B inh 45µM, G9a inh 32µM, PLK1 PBD inh inconclusive
O=S1(=O)CC(N2CCN(CC3CC3)CC2)CN1Cc1cn(Cc2ccccc2C(F)(F)F)nn1 (configuration not stated)	ALOX12 inh inconclusive (no result: JMJD2A Tudor, BAZ2B inh, G9a inh, HP1b chromo inh)
O=C(Nc1nc(-c2ccccn2)cs1)Nc1ccc(F)cc1F	ALOX12 inh inconclusive, JMJD2A Tudor 40µM, G9a inh 2.8µM, PLK1 PBD inh 4.7µM, HP1b chromo inh inconclusive
CCOC(=O)C1=C(O)/C(=C/c2ccc(-c3ccccc3C(=O)O)o2)SC1=Nc1ccc(C)cc1	ALOX12 inh inconclusive, JMJD2A Tudor 50µM, PLK1 PBD inh inconclusive
O=C(Nc1nnc(-c2ccccn2)o1)c1ccc(Br)cc1	JMJD2A Tudor inconclusive, BAZ2B inh inconclusive
Cc1ccc(S(=O)(=O)CCC(=O)Nc2nc(-c3cccnc3)cs2)cc1	none
